Experimental data reported in PubChem BioAssay AID1159580 (chemical genetic matrix, 2015).
About 2,000 (36%) of roughly 5,500 compounds were called active. Inconclusive results (about 18%) are left out. Rule as the data show it: active = normalized growth mostly below about 0.91 (no sharp cut-off); inconclusive = no clear call, values can overlap the other calls; inactive = mostly above about 0.92. Some of the results follow.

Experiment: chemical genetic growth profiling, strain panel (AID 1159580);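 also: tested at 20 µM; growth read once vehicle control cultures reached saturation at 30 °C; 1 = growth at the plate median or of vehicle wells; lower values mean less growth of the strain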
Settings: growth OD

Measured: normalized growth

CN(Cc1cnc2nc(N)nc(N)c2n1)c1ccc(C(=O)NC(CCC(=O)O)C(=O)O)cc1 (stereo unspecified)
inactive: S. cerevisiae deletion strains, locus YKL160W, strain elf1, hits give low values 0.94 | S. cerevisiae deletion strains, locus YKR001C, strain vps1, hits give low values 0.953 | S. cerevisiae deletion strains, locus YKR026C, strain gcn3, hits give low values 0.934 | S. cerevisiae deletion strains, locus YKR091W, strain srl3, hits give low values 0.94 | S. cerevisiae deletion strains, locus YLL026W, hits give low values 0.935 | S. cerevisiae deletion strains, locus YLL041C, strain sdh2, hits give low values 0.955 | S. cerevisiae deletion strains, locus YLR027C, strain aat2, hits give low values 0.94 | S. cerevisiae deletion strains, locus YLR039C, strain RIC1, hits give low values 0.909 | S. cerevisiae deletion strains, locus YLR058C, strain SHM2, hits give low values 0.99 | S. cerevisiae deletion strains, locus YLR102C, strain apc9, hits give low values 0.993 | S. cerevisiae deletion strains, locus YLR258W, strain gsy2, hits give low values 0.923 | S. cerevisiae deletion strains, locus YLR262C, strain YPT6 (second series), hits give low values 0.952 | S. cerevisiae deletion strains, locus YLR262C, strain YPT6, hits give low values 0.958 | S. cerevisiae deletion strains, locus YLR268W, strain sec22, hits give low values 0.984 | S. cerevisiae deletion strains, locus YLR330W, strain CHS5, hits give low values 0.973 | S. cerevisiae deletion strains, locus YLR342W, strain FKS1 (second series), hits give low values 1.01 | S. cerevisiae deletion strains, locus YLR342W, strain FKS1, hits give low values 0.928 | S. cerevisiae deletion strains, locus YLR357W, strain rsc2, hits give low values 0.943 | S. cerevisiae deletion strains, locus YLR371W, strain rom2, hits give low values 1.01 | S. cerevisiae deletion strains, locus YLR418C, strain cdc73, hits give low values 0.96 | S. cerevisiae deletion strains, locus YML016C, strain PPZ1, hits give low values 1.01 | S. cerevisiae deletion strains, locus YML032C, strain rad52, hits give low values 0.986 | S. cerevisiae deletion strains, locus YML124C, strain tub3, hits give low values 0.974 | S. cerevisiae deletion strains, locus YMR078C, strain ctf18, hits give low values 0.986 | S. cerevisiae deletion strains, locus YMR125W, strain sto1, hits give low values 0.95 | S. cerevisiae deletion strains, locus YMR129W, hits give low values 0.948 | S. cerevisiae deletion strains, locus YMR205C, strain PFK2, hits give low values 0.948 | S. cerevisiae deletion strains, locus YMR223W, strain ubp8, hits give low values 0.953 | S. cerevisiae deletion strains, locus YMR263W, strain SAP30, hits give low values 0.987 | S. cerevisiae deletion strains, locus YMR307W, strain GAS1, hits give low values 1.02 | S. cerevisiae deletion strains, locus YNL067W, strain RPL9B, hits give low values 0.963 | S. cerevisiae deletion strains, locus YNL071W, strain lat1, hits give low values 0.961 | S. cerevisiae deletion strains, locus YNL153C, strain GIM3, hits give low values 0.974 | S. cerevisiae deletion strains, locus YNL175C, strain NOP13, hits give low values 0.975 | S. cerevisiae deletion strains, locus YNL197C, strain WHI3, hits give low values 0.976 | S. cerevisiae deletion strains, locus YNL224C, strain SQS1, hits give low values 0.977 | S. cerevisiae deletion strains, locus YNL233W, strain BNI4, hits give low values 0.98 | S. cerevisiae deletion strains, locus YNL248C, strain rpa49, hits give low values 0.925 | S. cerevisiae deletion strains, locus YNL307C, strain MCK1, hits give low values 1.01 | S. cerevisiae deletion strains, locus YNL322C, strain KRE1, hits give low values 0.971 | S. cerevisiae deletion strains, locus YNR049C, strain mso1, hits give low values 0.921 | S. cerevisiae deletion strains, locus YNR052C, strain pop2, hits give low values 0.951 | S. cerevisiae deletion strains, locus YOL012C, strain htz1 1.38 | S. cerevisiae deletion strains, locus YOL147C, strain pex11, hits give low values 0.982 | S. cerevisiae deletion strains, locus YOR001W, strain rrp6, hits give low values 0.929 | S. cerevisiae deletion strains, locus YOR061W, strain CKA2, hits give low values 0.99 | S. cerevisiae deletion strains, locus YOR069W, strain VPS5, hits give low values 0.987 | S. cerevisiae deletion strains, locus YOR070C, strain gyp1, hits give low values 0.934 | S. cerevisiae deletion strains, locus YOR083W, strain WHI5 (second series), hits give low values 0.984 | S. cerevisiae deletion strains, locus YOR083W, strain WHI5, hits give low values 0.908 | S. cerevisiae deletion strains, locus YOR136W, strain idh2, hits give low values 0.995 | S. cerevisiae deletion strains, locus YOR144C, strain elg1, hits give low values 0.975 | S. cerevisiae deletion strains, locus YOR184W, strain ser1, hits give low values 0.968 | S. cerevisiae deletion strains, locus YOR270C, strain vph1, hits give low values 0.957 | S. cerevisiae deletion strains, locus YOR316C, strain cot1, hits give low values 0.984 | S. cerevisiae deletion strains, locus YPL051W, strain arl3, hits give low values 0.984 | S. cerevisiae deletion strains, locus YPL078C, strain atp4, hits give low values 0.947 | S. cerevisiae deletion strains, locus YPL106C, strain sse1, hits give low values 0.947 | S. cerevisiae deletion strains, locus YPL240C, strain hsp82, hits give low values 0.957 | S. cerevisiae deletion strains, locus YPR119W, strain clb2, hits give low values 0.989 | S. cerevisiae deletion strains, locus YPR163C, strain tif3, hits give low values 0.985 | S. cerevisiae deletion strains, locus YPR167C, strain met16, hits give low values 0.975 | S. cerevisiae deletion strains, strain wtn01, hits give low values 0.97 | S. cerevisiae strains, strain wild type, hits give low values 0.973
active: S. cerevisiae deletion strains, locus YJR066W, strain TOR1, hits give low values 0.0866 | S. cerevisiae deletion strains, locus YKL009W, strain mrt4, hits give low values 0.527 | S. cerevisiae deletion strains, locus YKL068W, hits give low values 0.513 | S. cerevisiae deletion strains, locus YKL085W, strain MDH1 (second series), hits give low values 0.311 | S. cerevisiae deletion strains, locus YKL085W, strain MDH1, hits give low values 0.311 | S. cerevisiae deletion strains, locus YLL001W, strain dnm1, hits give low values 0.873 | S. cerevisiae deletion strains, locus YLR113W, strain HOG1, hits give low values 0.247 | S. cerevisiae deletion strains, locus YLR221C, strain rsa3, hits give low values 0.816 | S. cerevisiae deletion strains, locus YLR320W, strain mms22, hits give low values 0.789 | S. cerevisiae deletion strains, locus YLR370C, strain arc18, hits give low values 0.877 | S. cerevisiae deletion strains, locus YLR384C, strain iki3, hits give low values 0.88 | S. cerevisiae deletion strains, locus YML120C, strain ndi1, hits give low values 0.813 | S. cerevisiae deletion strains, locus YMR058W, strain fet3, hits give low values 0.893 | S. cerevisiae deletion strains, locus YMR231W, strain pep5, hits give low values 0.923 | S. cerevisiae deletion strains, locus YNL183C, strain NPR1, hits give low values 0.112 | S. cerevisiae deletion strains, locus YNL209W, strain ssb2, hits give low values 0.913 | S. cerevisiae deletion strains, locus YNL250W, strain rad50, hits give low values 0.195 | S. cerevisiae deletion strains, locus YNL271C, strain bni1, hits give low values 0.291 | S. cerevisiae deletion strains, locus YNL298W, strain CLA4, hits give low values 0.385 | S. cerevisiae deletion strains, locus YNL322C, strain KRE1 (second series), hits give low values 0.512 | S. cerevisiae deletion strains, locus YOR080W, strain dia2, hits give low values 0.902 | S. cerevisiae deletion strains, locus YOR106W, strain vam3, hits give low values 0.801 | S. cerevisiae deletion strains, locus YOR231W, strain MKK1, hits give low values 0.193 | S. cerevisiae deletion strains, locus YOR265W, strain rbl2, hits give low values 0.911 | S. cerevisiae deletion strains, locus YOR290C, strain snf2, hits give low values 0.845 | S. cerevisiae deletion strains, locus YPL256C, strain CLN2, hits give low values 0.227 | S. cerevisiae deletion strains, locus YPR141C, strain kar3, hits give low values 0.345
